# Assay results reported in ChEMBL document CHEMBL3988442, “University of Dundee, Small-Polar-MMV Screening Library” (2021).
# The whole screen tested about 48,000 compounds, of which about 13,000 (27%) showed an effect of 50% or more. The list shows a part of the results.
# Tested on: Wolbachia pipientis
# Assay: Anti-Wolbachia Cell-Based Screen
# Type: functional
# Set-up: scale not given: in the data most compounds retested in dose-response had high values
# Conditions: 5 µM
row,Compound,Percent Effect
1,CC(C)N(Cc1ccccc1)C(=O)NCCNC(=O)c1cccnc1,-12.62%
2,CC(C)OCCN1CCC(Nc2ncccn2)CC1,110.1%
3,O=C(c1cncc2ccccc12)N1CCC[C@@H]1CO,106.1%
4,O=C(CCN1CCOC(CNc2cccnn2)C1)NC1CCCCC1 (configuration not stated),89.48%
5,CCn1cc(NC(=O)C2CCN(Cc3ccccc3C#N)CC2)cn1,4.672%
6,CCOCCOC(C)C(=O)Nc1ccc2ccn(CCN(C)C)c2c1 (configuration not stated),3.941%
7,Cc1cccc(NC(=O)CCNCc2c(C)nn(C)c2N(C)C)n1,-6.985%
8,CCc1ncc2c(n1)CN(Cc1nnc(C)o1)CC2,12.23%
9,O=C(Nc1cnn(CCN2CCOCC2)c1)c1cc(F)ccc1F,-10.74%
10,Cn1ncc2c1C(COCC1CC1)CN(C(=O)Cc1ccsc1)C2 (configuration not stated),0.3372%
11,CC(C)NC(=O)[C@@H]1CN(C(=O)C2CC2)C[C@]12Cc1ccccc1C(=O)N2,129.2%
12,Cn1ccnc1CN1CCCN(C(=O)c2ccc(Cl)o2)CC1,-2.733%
13,COCCN(Cc1ccccn1)C(=O)CC1OCCc2sccc21 (configuration not stated),9.879%
14,CC(C)(C)SCCNC(=O)[C@@]12CNC[C@@H]1CN(S(C)(=O)=O)C2,5.951%
15,CCN(CC1CCOCC1)C(=O)Cn1cccc(C(F)(F)F)c1=O,-10.75%
16,CC(C)c1nc(C(=O)N(C)c2ccc(Br)cn2)cs1,-16%
17,CCc1ccc(CN2CCN(c3ccc(C#N)cc3)C(=O)C2)nc1,-14.58%
18,CCN(CCNC(=O)C1CCN(C(C)=O)CC1)c1ccccc1C,-4.01%
19,CC(C)Nc1ncc(CN2C[C@@H](CN3CCC(O)CC3)[C@@H](CO)C2)cn1,-6.538%
20,O=C(NCCCn1cccn1)NCC(c1ccco1)N1CCCC1 (configuration not stated),116.5%
21,Cc1ccc(-c2nc(CN3CCc4nn(C)c(=O)cc4C3)no2)cc1,-3.521%
22,O=C(c1cccnc1)N1CCc2c(nc(N3CCCC3)[nH]c2=O)C1,113.8%
23,CCCS(=O)(=O)N1C[C@H](N(C)Cc2ccco2)[C@@H]2OCCC[C@@H]21.O=C(O)C(F)(F)F,-9.069%
24,COc1ccc(Cl)cc1NC(=O)CCC1CCCN(Cc2ncon2)C1 (configuration not stated),23.91%
25,NC(=O)CCC1CCCN(Cc2cnc(N3CCCCC3)nc2)C1 (configuration not stated),104.2%
26,Cc1ccc(CN2CCC3(CCCN(S(C)(=O)=O)C3)C2)o1 (configuration not stated),-14.58%

row,Compound,Percent Effect
1,CC[C@@H]1N(CC2CCOCC2)CCC[C@]12CCC(=O)N2.O=C(O)C(F)(F)F,-7.738%
2,O=C(CCc1cc2n(n1)CCCN(C(=O)c1ccncc1)C2)NC1CC1,139.8%
3,CC(C)c1cc(NC(CO)CO)n2nccc2n1,17.2%
4,CCN1C(=O)CC(c2cccnc2)C12CCN(c1ncc(F)cn1)CC2 (configuration not stated),-11.62%
5,CCCn1ncnc1C(C)NC(=O)C1CCN(C(C)C)CC1 (configuration not stated),-2.448%
6,O=C(CCc1cc2n(n1)CCCN(CCc1ccccc1)C2)NC1CC1,113.2%
7,COCC1CN(Cc2cc(C)on2)Cc2cn(CC3CC3)nc21 (configuration not stated),-5.451%
8,NC(=O)C1=NC2=NS(=O)(=O)c3ccccc3N2N1Cc1ccc(Br)cc1,9.157%
9,O=C(O)C(F)(F)F.O=C(c1ccccc1F)N1CCC2(CC1)CC(N1CCCC1)CO2 (configuration not stated),116.8%
10,CC(C)(C)c1ccc(S(=O)(=O)CCNC(=O)c2cnccn2)cc1,-1.994%
11,Cn1cnnc1C1CCN(C(=O)Cc2ccc3c(c2)OCCO3)CC1,14.42%
12,O=C(CN1C(=O)CCC1=O)NCCc1nc(C2CC2)cc(C(F)(F)F)n1,102.8%
13,COc1ccc(CC(=O)NCCNS(=O)(=O)c2ccc(C)cc2)cc1,90.25%
14,COc1ccccc1OCc1cc(C(=O)N2CCN(C(C)=O)CC2)n[nH]1,-25.23%
15,NC(=O)CN1CCCC(c2ccnc(Nc3ncccn3)c2)C1 (configuration not stated),104.7%
16,COC(=O)c1cccc(CNC(=O)CC(F)(F)F)c1,-8.665%
17,CN(Cc1cnn(C)c1)C(=O)NC1CCS(=O)(=O)C1 (configuration not stated),-13.78%
18,CCC(C)Oc1ccc(CNCCNC(C)=O)cc1OC (configuration not stated),123.2%
19,Cc1noc(C)c1CNC(=O)NCCOc1ccc(F)cc1F,-6.419%
20,Cc1cccc2c1CCN(c1cc(N3CCCC3CO)ncn1)C2 (configuration not stated),1.096%
21,O=S1(=O)CCC(S(=O)(=O)c2cccc(S(=O)(=O)N3CCCCCC3)c2)C1 (configuration not stated),99.56%
22,CCCN(Cc1cnc2ccccc2n1)Cc1ccccc1OC,-2.298%
23,CN(C)S(=O)(=O)CCNc1ncc2c(n1)CCN2c1ccccc1,-5.162%
24,O=C(NCCCOCC1CCCO1)c1cccnc1N1CCCC1 (configuration not stated),-6.483%
25,Cc1ccc(CC(=O)N2CCCC(c3nc(C)cs3)C2)cn1 (configuration not stated),-6.398%
26,COC(=O)CCCC(=O)N1CCCCC1c1ccc(F)cc1 (configuration not stated),-3.374%

row,Compound,Percent Effect
1,COCCN1CCN(Cc2cccc(C(N)=O)c2)CC1C (configuration not stated),5.406%
2,NC(=O)C1CCN(C(=O)C2SCCc3sccc32)CC1 (configuration not stated),-9.27%
3,CN(Cc1cc(Cl)ccc1Cl)Cc1ncnn1C,20.54%
4,Cc1cccc2cc(C(=O)N3CCN(S(=O)(=O)N(C)C)CC3)n(C)c12,-7.336%
5,O=C(C1CCOCC1)N1CC[C@@](O)(c2ccccc2)[C@H]2CCCC[C@@H]21,1.669%
6,Cc1noc(C)c1CN1CCN(Cc2nc(C3CC3)no2)CC1,-14.96%
7,CN1C(=O)C2(CCN(S(C)(=O)=O)CC2)c2cc(F)ccc21.Cl,-38.1%
8,CCCc1nccn1-c1cccc(CN2CCCC2)c1,-15.07%
9,CSc1ccc(C2CC(=O)Nc3c2c(=O)[nH]c2ncnn32)cc1 (configuration not stated),-5.097%
10,O=S1(=O)CCC(N(Cc2nc3ccccc3o2)Cc2cccs2)C1 (configuration not stated),98.01%
11,COc1c(C(=O)N2CCOC(c3cccs3)C2)c(C)nn1C (configuration not stated),-3.946%
12,OCC1COCCN(Cc2cc(C3CCCCC3)no2)C1 (configuration not stated),-1.346%
13,CCC(C)c1noc(C2CCN(C(=O)c3cccs3)CC2)n1 (configuration not stated),-5.715%
14,COc1cc(N2C[C@@H](C)[C@](O)(C3CC3)C2)ncn1,-12.89%
15,O=C(O)c1ccccc1-c1ccc(CN2CCCC(O)C2)cc1 (configuration not stated),104.1%
16,Fc1ccc(CN2CCOCC3(CCN(Cc4nccs4)C3)C2)cc1.O=C(O)C(F)(F)F.O=C(O)C(F)(F)F (configuration not stated),2.438%
17,NCC1CN(Cc2cn(CCC(N)=O)c3ccccc23)CCO1 (configuration not stated),-15.16%
18,CCCc1cnc(C)nc1NC(C)Cc1cnccn1 (configuration not stated),-13.48%
19,O=C(CC1CC1)N1C[C@@H]2CCN(c3cccnc3)C[C@@H]2C1.O=C(O)C(F)(F)F,87.47%
20,CC(O)CN1CCC(CN(C)Cc2ccc(C#N)cc2F)CC1 (configuration not stated),-14.31%
21,CC(C)N1c2sc(-c3ccccc3)nc2CC1C(=O)NCCCO (configuration not stated),3.342%
22,Cn1nc(Cn2cccn2)c2c1CN(Cc1ccoc1)C2.O=C(O)C(F)(F)F,-5.298%
23,Cc1nc(Cn2c3c(ccc2=O)CCN(CC2CCC2)CC3)cs1.O=C(O)C(F)(F)F.O=C(O)C(F)(F)F,-14.62%
24,Cc1cc(C)n(C2CCCN(C(=O)c3cc(C4CC4)on3)C2)n1 (configuration not stated),8.092%
25,CN(C(=O)Nc1ccncc1)C1CCN(c2ccc(Cl)cc2)CC1,99.54%
26,CC(C)C(C)N(C(=O)Cn1nc2n(c1=O)CCCCC2)C1CC1 (configuration not stated),119.1%

row,Compound,Percent Effect
1,Cc1csc(C2CCCCN2C(=O)CN(C)C(C)C)n1 (configuration not stated),91.31%
2,CN1CCOC(CNCc2cnc(C(C)(C)C)s2)C1 (configuration not stated),83.62%
3,CN1CCN2CCN(Cc3ccccc3Cn3cccn3)CC2C1 (configuration not stated),-0.2104%
4,COc1ccc(CC(=O)N2CCCC2Cn2cc(C)cn2)c(OC)c1 (configuration not stated),126.4%
5,Cc1cc(C(=O)N2CC(=O)Nc3cnccc32)c(Cl)cc1F,-6.598%
6,Cn1c(Cn2ccnc2)nnc1C1CCN(C(=O)c2ccncc2)CC1,74.15%
7,O=C(O)C(F)(F)F.O=S(=O)(c1cccs1)N1CCCn2cnc(CN3CCCC3)c2C1,-2.227%
8,Cc1ccc(-c2noc([C@@H]3Cc4nc[nH]c4CN3)n2)cc1,1.545%
9,CNC(=O)[C@@H]1CC[C@@H]2[C@@H](CCN2Cc2ccccc2F)O1.O=C(O)C(F)(F)F,-4.389%
10,O=C(NCc1cnn2ccccc12)NC1CCCC1,-4.156%
11,Cc1nc(C(=O)N2CCc3[nH]nc(Nc4ccccc4)c3C2)co1,140.3%
12,O=C(NCC(=O)N1CC2(CCCC2)c2c(F)cccc21)C1CC1,-3.819%
13,CC(C)CN1CCc2[nH]nc(C(=O)N3CCCC3)c2C1.O=C(O)C(F)(F)F,26.25%
14,Cl.Cn1nc(C2CCN(C(=O)CCN3CCOCC3)CC2)c2cccnc21,110.8%
15,O=C(O)C(F)(F)F.O=C(O)C(F)(F)F.c1cc(CN2C[C@@H]3OCCN(CC4CC4)[C@@H]3C2)n[nH]1,105.8%
16,Fc1ccc(CN2CCOC(Cn3cncn3)C2)c2ncccc12 (configuration not stated),-8.547%
17,CC(C)N(C)Cc1noc2c1CN(C(=O)c1cnccn1)CC2,-8.266%
18,CCCn1ncc(-c2ccnc(NC3CCCc4ccccc43)n2)c1C (configuration not stated),-7.325%
19,CS(=O)(=O)N1CCOCC12CCN(Cc1ccoc1)CC2,122%
20,CC(CNC(=O)c1c[nH]nn1)Oc1ccccc1Br (configuration not stated),-9.853%
21,Cc1noc(CS(=O)(=O)c2cc(F)ccc2F)n1,2.12%
22,Cc1ccc(CN2CC[C@@H](O)[C@@H]2Cc2ccccc2)o1.O=C(O)C(F)(F)F,1.325%
23,Cc1ccc(CC2COCCN(S(C)(=O)=O)C2)nc1 (configuration not stated),84.13%
24,CC1(C)CCC(C(=O)N2CCCO2)c2ccccc21 (configuration not stated),6.18%
